Consider 17 compounds from ChEMBL document CHEMBL2218924, “A broad activity screen in support of a chemogenomic map for kinase signalling research and drug discovery” (Biochem J, 2013).

For assay [1], the target named is Ephrin type-A receptor 5 (Homo sapiens) (UniProt P54756). As to conditions: at 1 µM.
Assay [2] has the same target. The following applies: at 10 µM.
In assay [3] the target is Ephrin type-A receptor 7 (Homo sapiens) (UniProt Q15375). As to conditions: at 1 µM.
For assay [4] the target is unchanged. The following applies: at 10 µM.
The target of assay [5] is T1, Ephrin type-A receptor 8 (Homo sapiens) (UniProt P29322).
T1 sequence (whole entry): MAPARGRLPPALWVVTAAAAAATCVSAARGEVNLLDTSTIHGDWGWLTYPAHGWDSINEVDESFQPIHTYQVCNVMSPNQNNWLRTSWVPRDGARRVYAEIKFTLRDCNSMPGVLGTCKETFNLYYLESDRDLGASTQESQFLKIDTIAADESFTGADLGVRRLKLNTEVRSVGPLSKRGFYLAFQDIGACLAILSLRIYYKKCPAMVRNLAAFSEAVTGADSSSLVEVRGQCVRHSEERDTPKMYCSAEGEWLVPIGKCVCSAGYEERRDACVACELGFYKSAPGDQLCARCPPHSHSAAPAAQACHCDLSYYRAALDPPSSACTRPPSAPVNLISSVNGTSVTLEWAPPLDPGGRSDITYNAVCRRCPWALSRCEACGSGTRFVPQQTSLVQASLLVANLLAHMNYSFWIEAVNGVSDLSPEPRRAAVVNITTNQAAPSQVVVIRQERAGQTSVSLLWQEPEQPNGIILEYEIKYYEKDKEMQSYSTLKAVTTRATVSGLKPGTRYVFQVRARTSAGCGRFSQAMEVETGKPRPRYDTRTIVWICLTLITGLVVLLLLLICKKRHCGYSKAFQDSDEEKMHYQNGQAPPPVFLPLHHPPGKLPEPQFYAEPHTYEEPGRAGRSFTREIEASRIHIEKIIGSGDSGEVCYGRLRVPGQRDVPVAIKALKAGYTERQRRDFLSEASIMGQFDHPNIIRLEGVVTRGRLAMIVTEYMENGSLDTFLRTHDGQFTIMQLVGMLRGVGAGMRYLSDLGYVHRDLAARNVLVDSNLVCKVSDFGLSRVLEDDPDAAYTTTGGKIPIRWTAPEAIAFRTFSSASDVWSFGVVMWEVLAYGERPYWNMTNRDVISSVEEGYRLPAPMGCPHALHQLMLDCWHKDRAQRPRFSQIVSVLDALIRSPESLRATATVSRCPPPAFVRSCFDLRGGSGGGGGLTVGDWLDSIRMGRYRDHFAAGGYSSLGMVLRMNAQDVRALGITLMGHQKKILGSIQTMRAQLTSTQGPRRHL
As to conditions: at 1 µM.

Assay [6] addresses T1, Ephrin type-A receptor 8 (Homo sapiens). The following applies: at 10 µM.
In assay [7] the target is T2, Ephrin type-A receptor 3 (Homo sapiens) (UniProt P29320).
T2 sequence (whole entry): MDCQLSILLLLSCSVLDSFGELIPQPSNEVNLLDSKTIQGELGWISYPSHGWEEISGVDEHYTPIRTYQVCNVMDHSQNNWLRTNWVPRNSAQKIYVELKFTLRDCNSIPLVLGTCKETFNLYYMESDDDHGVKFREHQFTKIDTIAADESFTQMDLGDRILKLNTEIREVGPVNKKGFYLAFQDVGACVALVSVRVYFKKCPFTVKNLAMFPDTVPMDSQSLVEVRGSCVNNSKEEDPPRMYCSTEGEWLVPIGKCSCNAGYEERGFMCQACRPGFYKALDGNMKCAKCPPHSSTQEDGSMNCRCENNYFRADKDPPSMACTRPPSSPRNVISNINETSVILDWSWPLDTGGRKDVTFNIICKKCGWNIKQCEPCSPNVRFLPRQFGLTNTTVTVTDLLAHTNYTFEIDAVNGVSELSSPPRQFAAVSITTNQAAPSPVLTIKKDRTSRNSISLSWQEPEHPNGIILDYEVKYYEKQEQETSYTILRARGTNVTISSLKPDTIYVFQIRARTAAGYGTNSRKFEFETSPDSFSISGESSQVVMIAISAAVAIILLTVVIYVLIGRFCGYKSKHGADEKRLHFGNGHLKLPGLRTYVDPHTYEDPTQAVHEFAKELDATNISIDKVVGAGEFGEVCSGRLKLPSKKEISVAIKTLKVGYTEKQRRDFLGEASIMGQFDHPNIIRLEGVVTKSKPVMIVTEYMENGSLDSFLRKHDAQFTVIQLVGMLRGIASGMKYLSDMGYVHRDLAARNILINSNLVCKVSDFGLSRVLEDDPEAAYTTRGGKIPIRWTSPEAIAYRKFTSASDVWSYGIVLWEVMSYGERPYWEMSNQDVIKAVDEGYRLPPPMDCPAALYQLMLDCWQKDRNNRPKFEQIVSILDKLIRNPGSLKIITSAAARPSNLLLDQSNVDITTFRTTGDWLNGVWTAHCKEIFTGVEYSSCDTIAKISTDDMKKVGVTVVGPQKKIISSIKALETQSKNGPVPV
The following applies: at 10 µM.

Assay [8] has as its target Ephrin type-A receptor 4 (Homo sapiens) (UniProt P54764). The following applies: at 1 µM.
Assay [9] has the same target. As to conditions: at 10 µM.
The target of assay [10] is T3, Ephrin type-B receptor 1 (Homo sapiens) (UniProt P54762).
T3 sequence (whole entry): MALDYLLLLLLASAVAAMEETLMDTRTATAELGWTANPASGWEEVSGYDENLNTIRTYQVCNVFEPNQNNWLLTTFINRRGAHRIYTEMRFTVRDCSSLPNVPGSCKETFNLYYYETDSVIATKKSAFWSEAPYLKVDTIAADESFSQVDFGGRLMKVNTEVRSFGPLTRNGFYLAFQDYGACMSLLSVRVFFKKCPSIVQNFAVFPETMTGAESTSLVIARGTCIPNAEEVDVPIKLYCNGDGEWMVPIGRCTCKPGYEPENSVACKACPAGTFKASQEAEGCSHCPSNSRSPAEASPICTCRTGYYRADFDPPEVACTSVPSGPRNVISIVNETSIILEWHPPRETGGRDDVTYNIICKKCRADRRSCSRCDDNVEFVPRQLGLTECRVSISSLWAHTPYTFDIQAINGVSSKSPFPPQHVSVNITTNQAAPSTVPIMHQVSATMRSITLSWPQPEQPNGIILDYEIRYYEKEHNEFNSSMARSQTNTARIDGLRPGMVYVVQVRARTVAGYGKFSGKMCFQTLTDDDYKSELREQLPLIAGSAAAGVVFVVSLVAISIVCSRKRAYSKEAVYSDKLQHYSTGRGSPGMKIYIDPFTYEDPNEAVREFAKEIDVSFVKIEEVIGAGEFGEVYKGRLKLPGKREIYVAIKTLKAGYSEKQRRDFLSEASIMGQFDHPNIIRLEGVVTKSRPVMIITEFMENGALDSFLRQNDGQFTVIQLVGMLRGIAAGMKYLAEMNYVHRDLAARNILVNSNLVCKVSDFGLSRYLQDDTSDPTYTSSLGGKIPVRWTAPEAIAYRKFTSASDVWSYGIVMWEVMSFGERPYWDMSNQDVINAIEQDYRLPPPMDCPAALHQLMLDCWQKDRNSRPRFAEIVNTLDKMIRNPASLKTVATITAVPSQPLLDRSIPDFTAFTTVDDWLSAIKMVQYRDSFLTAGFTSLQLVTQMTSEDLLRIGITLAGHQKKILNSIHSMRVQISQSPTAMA
The following applies: at 1 µM.

Sequence of Ephrin type-A receptor 7 (Homo sapiens) (Q15375 28-998 limits assumed): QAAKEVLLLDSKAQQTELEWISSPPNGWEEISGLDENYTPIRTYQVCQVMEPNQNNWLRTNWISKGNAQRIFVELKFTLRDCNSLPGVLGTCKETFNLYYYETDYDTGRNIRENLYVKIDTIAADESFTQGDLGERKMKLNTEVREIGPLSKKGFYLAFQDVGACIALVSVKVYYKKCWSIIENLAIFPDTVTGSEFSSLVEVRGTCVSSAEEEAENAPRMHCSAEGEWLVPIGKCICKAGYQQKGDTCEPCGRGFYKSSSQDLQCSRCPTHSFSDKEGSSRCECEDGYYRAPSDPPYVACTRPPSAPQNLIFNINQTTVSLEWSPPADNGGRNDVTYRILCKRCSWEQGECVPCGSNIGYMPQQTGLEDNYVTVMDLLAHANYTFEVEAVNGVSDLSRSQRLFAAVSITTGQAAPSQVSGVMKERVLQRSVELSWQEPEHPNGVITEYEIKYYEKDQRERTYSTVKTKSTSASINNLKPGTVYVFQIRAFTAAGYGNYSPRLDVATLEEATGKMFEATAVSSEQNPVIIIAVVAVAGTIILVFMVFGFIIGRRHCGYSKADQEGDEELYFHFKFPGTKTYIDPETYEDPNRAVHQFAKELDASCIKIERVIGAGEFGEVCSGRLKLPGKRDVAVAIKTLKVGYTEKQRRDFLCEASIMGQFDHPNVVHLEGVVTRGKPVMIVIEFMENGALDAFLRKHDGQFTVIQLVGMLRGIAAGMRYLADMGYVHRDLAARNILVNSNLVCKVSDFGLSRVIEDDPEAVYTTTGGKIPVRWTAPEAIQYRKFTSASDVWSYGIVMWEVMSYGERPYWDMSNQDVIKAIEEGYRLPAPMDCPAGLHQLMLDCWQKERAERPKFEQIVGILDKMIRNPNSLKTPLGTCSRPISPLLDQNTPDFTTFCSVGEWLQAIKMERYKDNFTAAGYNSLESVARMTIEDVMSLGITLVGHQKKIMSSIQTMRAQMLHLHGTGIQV
Sequence of Ephrin type-A receptor 4 (Homo sapiens) (P54764 whole entry): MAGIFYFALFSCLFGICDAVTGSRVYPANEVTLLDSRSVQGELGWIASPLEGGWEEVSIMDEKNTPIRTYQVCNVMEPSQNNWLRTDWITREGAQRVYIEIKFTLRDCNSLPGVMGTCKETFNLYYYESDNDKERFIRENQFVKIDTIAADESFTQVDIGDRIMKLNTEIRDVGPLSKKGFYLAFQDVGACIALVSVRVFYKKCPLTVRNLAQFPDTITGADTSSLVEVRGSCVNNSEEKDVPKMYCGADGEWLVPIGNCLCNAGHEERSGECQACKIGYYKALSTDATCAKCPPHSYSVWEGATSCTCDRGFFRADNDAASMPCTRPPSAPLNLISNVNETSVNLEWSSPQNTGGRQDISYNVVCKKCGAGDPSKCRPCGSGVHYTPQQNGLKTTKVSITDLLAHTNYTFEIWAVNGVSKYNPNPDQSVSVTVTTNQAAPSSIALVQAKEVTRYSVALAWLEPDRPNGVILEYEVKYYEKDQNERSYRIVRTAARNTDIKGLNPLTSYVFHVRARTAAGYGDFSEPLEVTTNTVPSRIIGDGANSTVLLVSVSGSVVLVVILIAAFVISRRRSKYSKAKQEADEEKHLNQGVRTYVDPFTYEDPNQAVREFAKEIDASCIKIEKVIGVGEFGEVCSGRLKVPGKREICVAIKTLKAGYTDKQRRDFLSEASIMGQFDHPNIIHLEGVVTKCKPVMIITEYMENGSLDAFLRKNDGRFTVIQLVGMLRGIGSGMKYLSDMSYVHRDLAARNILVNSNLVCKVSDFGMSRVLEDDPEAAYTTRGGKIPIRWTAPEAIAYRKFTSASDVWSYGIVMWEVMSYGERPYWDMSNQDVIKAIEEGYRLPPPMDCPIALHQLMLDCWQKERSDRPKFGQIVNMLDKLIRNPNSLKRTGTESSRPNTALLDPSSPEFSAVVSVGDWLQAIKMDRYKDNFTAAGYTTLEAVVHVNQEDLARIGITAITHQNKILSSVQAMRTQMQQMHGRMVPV
Sequence of Ephrin type-A receptor 5 (Homo sapiens) (P54756 whole entry): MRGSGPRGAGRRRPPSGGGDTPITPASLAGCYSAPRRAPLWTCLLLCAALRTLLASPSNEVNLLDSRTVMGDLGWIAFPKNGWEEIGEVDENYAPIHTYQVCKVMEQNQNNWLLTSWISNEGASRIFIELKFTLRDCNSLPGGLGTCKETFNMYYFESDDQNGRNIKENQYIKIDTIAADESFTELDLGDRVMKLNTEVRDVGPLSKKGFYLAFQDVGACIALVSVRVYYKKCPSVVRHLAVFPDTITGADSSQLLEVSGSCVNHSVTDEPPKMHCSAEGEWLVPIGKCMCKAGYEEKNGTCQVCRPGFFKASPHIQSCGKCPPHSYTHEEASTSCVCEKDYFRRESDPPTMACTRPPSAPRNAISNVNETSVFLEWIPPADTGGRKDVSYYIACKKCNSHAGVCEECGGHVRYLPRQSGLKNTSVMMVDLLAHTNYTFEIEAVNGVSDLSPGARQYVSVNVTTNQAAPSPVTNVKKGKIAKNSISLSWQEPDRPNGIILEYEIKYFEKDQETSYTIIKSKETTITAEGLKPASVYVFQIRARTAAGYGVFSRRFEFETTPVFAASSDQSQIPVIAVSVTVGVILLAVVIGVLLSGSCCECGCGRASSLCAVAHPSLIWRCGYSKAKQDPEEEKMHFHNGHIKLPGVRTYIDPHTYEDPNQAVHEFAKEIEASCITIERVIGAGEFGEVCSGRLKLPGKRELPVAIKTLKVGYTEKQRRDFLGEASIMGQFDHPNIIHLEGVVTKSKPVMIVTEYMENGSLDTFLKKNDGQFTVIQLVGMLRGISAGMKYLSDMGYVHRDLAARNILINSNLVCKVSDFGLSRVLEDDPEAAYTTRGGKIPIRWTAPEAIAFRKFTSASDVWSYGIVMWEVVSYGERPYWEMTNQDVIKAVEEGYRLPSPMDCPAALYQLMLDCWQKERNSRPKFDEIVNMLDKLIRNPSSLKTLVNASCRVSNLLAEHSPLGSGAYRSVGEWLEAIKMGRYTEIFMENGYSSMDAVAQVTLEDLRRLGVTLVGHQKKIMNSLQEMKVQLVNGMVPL

As a reminder, the residual activity is the signal under treatment as a percentage of the control signal. For `O=C1NC(=O)c2c1c1c3ccccc3n3c1c1c2c2ccccc2n1C1CCC3O1`, the residual activity in assay [1] turned out to be 94%; in assay [2], 92%; in assay [3], 100%; in assay [4] it was 100%; in [5], 96%; in [6], 94%.

For the compound `CC(C)[C@H](CO)Nc1nc(Nc2cccc(Cl)c2)c2ncn(C(C)C)c2n1`, the residual activity in assay [7] is 31%; in [8], 95%; in [9] it was 47%; in assay [1], 83%; in assay [2] it was 14%; in assay [3], 76%. Moreover, the residual activity in assay [4] was 28%; in assay [5] it was 85%; in [6], 46%; in [10] it was 63%.

As to `COc1ccc2c(c[n+](C)c3c4cc5c(cc4ccc23)OCO5)c1OC`, the residual activity in assay [7] came out at 92%; in assay [3] it was 94%; in assay [4] it was 79%; in assay [10], 89%.

Regarding `c1cc(-c2cnn3cc(-c4ccc(OCCN5CCCCC5)cc4)cnc23)ccn1`, the residual activity in [7] was 7%; in assay [9] it was 39%; in [4], 51%; in [10] it was 37%.

Consider `O=C1Nc2ccc3ncsc3c2/C1=C/c1c[nH]cn1`, for which the residual activity in assay [7] came to 28%; in assay [8], 102%; in assay [9], 68%; in [1] it was 89%; in assay [2] it was 42%; in assay [3], 77%. In addition, the residual activity in assay [4] turned out to be 17%; in [5], 95%; in assay [6] it was 72%; in assay [10], 60%.

On to `CC(C)(C)c1cc(C=C(C#N)C#N)cc(Br)c1O`, for which the residual activity in [7] amounted to 106%; in [8], 113%; in assay [1], 107%; in assay [2], 97%; in assay [3] it was 109%; in assay [4], 102%. In addition, the residual activity in [5] amounted to 117%; in assay [6] it was 99%; in [10], 106%.

Regarding `O=c1[nH]c2ccccc2n1C1CCN(Cc2ccc(-c3nc4cc5[nH]cnc5cc4nc3-c3ccccc3)cc2)CC1`, the residual activity in [7] was 76%; in assay [8] it was 112%; in assay [9], 81%; in assay [1], 114%; in [2], 99%; in assay [3] it was 97%. Also, the residual activity in assay [4] came to 93%; in assay [5] it was 108%; in assay [6] it was 104%; in assay [10], 93%.

Turning to `O=[N+]([O-])/C=C/c1ccc2c(c1)OCO2`, the residual activity in [7] was found to be 95%; in [8] it was 112%; in assay [9], 100%; in assay [1] it was 103%; in assay [2], 93%; in assay [3], 95%. Further, the residual activity worked out at 89% in assay [4], 100% in assay [5], 103% in assay [6] and 115% in [10].

With `COc1ccc2c(c1)/C(=C/c1cnc[nH]1)C(=O)N2`, in [2], the residual activity was 81%.

Take `COC(=O)[C@@]1(O)C[C@H]2O[C@]1(C)n1c3ccccc3c3c4c(c5c6ccccc6n2c5c31)C(=O)NC4`: the residual activity in assay [7] came to 5%; in [8] it was 83%; in assay [9] it was 43%; in [1], 66%; in assay [2] it was 13%; in [3], 32%. The residual activity in [4] amounted to 4%; in assay [5], 78%; in assay [6], 40%; in assay [10] it was 39%.

`C[S+]([O-])c1ccc(-c2nc(-c3ccc(F)cc3)c(-c3ccncc3)[nH]2)cc1` (stereo not given): the residual activity in assay [7] worked out at 86%; in assay [8], 110%; in assay [9] it was 80%; in assay [1], 96%; in [2], 48%; in assay [3], 102%. Moreover, the residual activity in assay [4] was 65%; in assay [5] it was 91%; in assay [6], 43%; in assay [10], 106%.

Take `CCc1nc(-c2ccc(OC)cc2)[nH]c1-c1ccncc1`: the residual activity came to 114% in [8]; 109% in assay [9]; 116% in [1]; 104% in [2]; 114% in assay [3]; 100% in assay [4].

With `CCn1cnc2c(Nc3cccc(Cl)c3)nc(N[C@@H]3CCCC[C@@H]3N)nc21`, the residual activity in assay [7] amounted to 9%; in [8] it was 98%; in [9], 49%; in [1], 70%; in assay [2], 15%; in assay [3], 78%. Moreover, the residual activity in assay [4] amounted to 23%; in [5] it was 89%; in assay [6], 31%; in assay [10], 32%.

As to `COc1cc(OC)c(/C=C2\C(=O)Nc3ccccc32)c(OC)c1`, the residual activity in assay [7] was determined as 84%; in assay [8] it was 103%; in assay [9], 105%; in [1], 128%; in assay [2], 101%; in [3], 94%. Besides, the residual activity turned out to be 94% in assay [4], 95% in [5], 84% in assay [6] and 100% in assay [10].

As to `O=C1c2ccccc2-c2nc3nnnn3nc21`, the residual activity amounted to 115% in assay [8], 102% in assay [9], 115% in assay [1] and 124% in assay [2].

As for `N/C(=N\[N+](=O)[O-])N/N=C\c1ccc(-c2cccc([N+](=O)[O-])c2)o1`, the residual activity in assay [7] amounted to 79%.

As for `COc1cc2ncnc(Nc3ccc(OCc4ccccc4)cc3)c2cc1OC`, the residual activity came out at 113% in [7]; 118% in assay [8]; 93% in assay [9]; 116% in assay [1]; 104% in assay [2]; 109% in [3]. Also, the residual activity was 90% in assay [4], 118% in [5], 101% in assay [6] and 94% in assay [10].
